Results from PubChem BioAssay (NCI).
Several values for one entry are separate records, joined by “and”; a condition that tells them apart may be missing. Equal values may be shown once. About 79,000 compounds went through this panel and 15% of them were active in at least one assay; those are over-represented in the sample as a whole. Values without a mark were called inactive. Activity calls are given as the source filed them. Cut-off read from the data, not from the text of the source: active = growth inhibition above about 70%; inactive = the rest.

Assays:
[1] = NCI Yeast Anticancer Drug Screen. Data for the rad50 strain (AID 155);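 note: 0% = growth of vehicle-only cultures of the same strain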; conditions: S. cerevisiae rad50 strain growth inhibition, hits give high values; at 50.0 µM unless noted
Method in brief: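 Yeast carrying a defined DNA repair defect were exposed to test compounds, and growth was compared with vehicle-treated controls to give percent inhibition.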

[2] = NCI Yeast Anticancer Drug Screen. Data for the mec2-1 strain (AID 157); conditions: S. cerevisiae mec2-1 strain, hits give high values; at 50.0 µM unless noted
Method in brief: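 Test agents were screened against the mec2-1 yeast strain, with defined DNA repair or cell cycle alteration. Growth was scored as inhibition against vehicle-only controls.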

[3] = NCI Yeast Anticancer Drug Screen. Data for the sgs1 mgt1 strain (AID 161);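 note: 0% = growth of cultures given vehicle only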; conditions: S. cerevisiae sgs1 mgt1 strain, hits give high values; at 50.0 µM unless noted
Method in brief: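 Read-out: growth inhibition vs vehicle controls. Cells: mutant yeast strain deficient in DNA damage repair.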

[4] = NCI Yeast Anticancer Drug Screen. Data for the cln2 rad14 strain (AID 165);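 note: 0% = growth equal to vehicle treated cultures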; conditions: S. cerevisiae cln2 rad14 strain, hits give high values; at 50.0 µM unless noted
Method in brief: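 Growth of compound-exposed yeast (cln2 rad14 genotype) measured and expressed as inhibition relative to vehicle.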

[5] = NCI Yeast Anticancer Drug Screen. Data for the bub3 strain (AID 167); conditions: S. cerevisiae bub3 mutant strain, hits give high values; at 50.0 µM unless noted
Method in brief: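 Compounds were applied to a genetically altered yeast strain carrying a cell-cycle control defect. Growth inhibition was scored against vehicle-treated controls.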

[6] = NCI Yeast Anticancer Drug Screen. Data for the mlh1 rad18 strain (AID 175); conditions: S. cerevisiae mlh1 rad18 strain growth inhibition, hits give high values; at 50.0 µM unless noted
Method in brief: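 In this whole-cell yeast screen, a strain with altered DNA damage repair is challenged with compound, and its growth is measured against matched vehicle-treated controls.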

SMILES | growth inhibition [1] | growth inhibition [2] | growth inhibition [3] | growth inhibition [4] | growth inhibition [5] | growth inhibition [6]
C[Si](C)(C)Cn1cccc1 | -7.5% | 8.9% | 5% | -37.6% | -1.15% | -8.85%
N/N=C1/CCN2CCCc3cccc1c32 | 11.2% | 2.75% | 1.25% | -27.4% | -19.4% | 10.1%
CCC(C)C(O)C(C)C (stereo unspecified) | 11.3% | -18.1% | -15.6% | 13.6% | -4.6% | 21.8%
CN(CC#CC#CCN(C)c1ccccc1)c1ccccc1 | -14.2% | -28.1% | -13.6% | -27% | -35.2% | -20.1%
C[N+]1(CCC(=O)c2ccccc2)CCOCC1 | 42% | 9.85% | 28.4% | 20.8% | 13.5% | 19.9%
CC(N)(CC(O)(C(F)(F)Cl)C(F)(F)Cl)C(=O)O (stereo unspecified) | -48.1% | -37.7% | -33.4% | -9.25% | -13.7% | -28.8%
CC(=O)OC1CC2C3CCc4cc(O)ccc4C3CCC2(C)C1 (stereo unspecified) | 22.4% | -15.8% | -8% | 6.7% | -0.05% | 3.2%
CS(=O)CCC1C(=O)OC(C(C)(C)C)N1C(=O)c1ccccc1 (stereo unspecified) | 8.25% | 3.65% | 4.55% | -12.3% | -0.85% | -0.4%
Cc1cc(O)c(C)cc1O | 16.1% | 5.5% | -2.85% | 6.5% | -7.95% | 21.6%
C/C=C(/Br)C(=O)O | -11.6% | -6% | -10.2% | -53.5% | -5.2% | -12.9%
Nc1ccccc1SC1CC(=O)N(c2ccc3c(c2)OCO3)C1=O (stereo unspecified) | 6.55% | 8.85% | 20.4% | 16.4% | 8.35% | 16.3%
CC(=O)CCC(C)C1CCC2C3CCC4CCCCC4(C)C3CCC12C (stereo unspecified) | 7.4% | -3.05% | -7.75% | 13.8% | -2.15% | -1.8%
O=C1c2ccccc2CC(c2ccccc2)N1c1ccccc1 (stereo unspecified) | 51.1% | 0.4% | 31.4% | -22.4% | 3.55% | 32.1%
CC[N+]1(CC)CC[N+]2(CC1)CC[N+]1(CC[N+](CC)(CC)CC1)CC2 | -16.9% | -3.4% | 12.1% | -26.6% | 1.7% | 2.7%
COc1ccc(/C=C2/C/C(=C/c3ccc(OC)cc3)C2=O)cc1 | 14.2% | 9.25% | 10.2% | 7.2% | 4.65% | 15%
Cc1cc(Cl)c(OCC(=O)O)cc1C | -8.2% | -9.45% | -9.25% | -8.3% | -14.6% | -1.9%
CC(=O)OCc1c(COC(C)=O)c(-c2ccc(Cl)cc2)n2c1CCC2 | 34% | 16.6% | 19.3% | -18.1% | 9.6% | 23.9%
CC1(C)CC[C@]2(C(=O)O)CC[C@]3(C)C(=CC[C@@H]4[C@@]5(C)CC[C@H](O)C(C)(C)[C@@H]5CC[C@]43C)[C@@H]2C1 | -3.7% | 4.4% | -7.5% | 13.2% | 0.1% | -3.9%
CCOC(CN)(OCC)c1ccncc1 | 10.9% | 14.2% | 8.65% | -27.1% | 11.2% | -0.05%
CC(C)OC(=O)CC1NS(=O)(=O)c2ccccc21 (stereo unspecified) | 3.9% | 1% | -9.7% | 24.6% | -16.6% | 20.6%
COC(=O)C(Cc1ccc(N(C)C)cc1)(NC(=O)c1ccccc1)P(=O)(OC)OC (stereo unspecified) | -17.8% | 10.8% | -28.2% | 1.9% | 4.4% | -5.4%

SMILES | growth inhibition [1] | growth inhibition [2] | growth inhibition [3] | growth inhibition [4] | growth inhibition [5] | growth inhibition [6]
O=C1/C(=C/c2cccc([N+](=O)[O-])c2)Cc2ccccc21 | 12.7% | -5.9% | 5.65% | 14.1% | 17.6% | 5.05%
CN(C)C1=NS(=O)(=O)c2ccccc21 | -0.75% | 1% | -7.25% | -40.3% | 6.35% | 2.9%
CSc1ncn(C)c1C(N)=O | 0.1% | 4.25% | 1.5% | -5.2% | -3.25% | 11.2%
O=C(Nc1ccc(Cl)cc1[N+](=O)[O-])Oc1ccc(C2CCCCC2)cc1 | 98.2% (active) | 94.3% (active) | 98% (active) | 87% (active) | 98% (active) | 97.5% (active)
CC(O)C(=O)OCCOc1ccc(Cl)cc1Cl (stereo unspecified) | 7.75% | 10.3% | 27.3% | -38.1% | 31.3% | 28.2%
c1cc(-c2ncc[nH]2)ccn1 | -6.9% | -12.2% | -4.25% | -4.05% | 6.1% | -8.2%
CC1CC(C)(O)C2C3(C)CCCC2(COC3=O)C12CCC1(CCOC1=O)O2 (stereo unspecified) | 0.9% | -23.5% | 25.3% | 3.8% | -0.6% | 2.9%
O=Cc1ccc(C=O)o1 | 4.25% | -1.8% | 28.9% | 6.3% | -11.7% | 14.2%
CCCN(CCC)CC(O)c1ccc(Cl)c2ccccc12 (stereo unspecified) | 1.85% | -30.1% | 21.1% | -35.3% | -17.9% | -9.55%
C=CC[N+]1(CCOC(=O)C(c2ccccc2)C2C=CCC2)CCCC1 (stereo unspecified) | -17.1% | 1.35% | -6.9% | -13.8% | -13.9% | -22.4%
NC(Cc1c[nH]c2ccccc12)C(=O)O (stereo unspecified) | 4.2% and -1.1% | -7.9% and -8.7% | -13.2% and 6.55% | 3% and -1.25% | -28.4% and -2.7% | 2.65% and -16.2%
COc1cc(C2c3cc4c(cc3OC3(O)CCCC23)OCO4)cc(OC)c1OC (stereo unspecified) | -0.85% | 3.55% | 2.45% | -25.1% | 3.15% | -2.25%
O=C(CC(=O)c1ccc(OC(=O)c2ccccc2)cc1O)c1ccccc1 | -12.7% | -4.95% | -2.8% | -16.1% | 8% | -27.6%
Cn1cnc2ncnc(Cl)c21 | 1.85% | -3.45% | 9.8% | -19.1% | -52.1% | -26.9%
NCC(O)C(O)C(O)CO (stereo unspecified) | 6.15% | -6% | -1.3% | -20% | 9.1% | -8.8%
Cc1cc(C)c(F)c(C)c1F | -7.95% | -4.6% | -5.45% | -15.8% | 5.9% | -2.3%
Cc1cnc2ccccc2c1/C=C/c1ccc(N(C)C)cc1 | -6.15% | -0.1% | 1.55% | -121% | 14.1% | 14.1%
CC(C)(C)CC(=O)NC1CCCCC1 | -6.55% | -5.8% | 12.2% | -23.1% | 3.4% | 13.7%
CC(Cl)S(=O)(=O)c1ccccc1 (stereo unspecified) | 7.45% | -4.05% | -17.9% | -42.5% | 8.35% | -14.3%
CC(C)OC(=O)Oc1cccc(OC(=O)OC(C)C)c1 | 3.15% | -28.8% | 2.15% | 6.95% | 8.5% | 9.3%
